This note sets out measurements from PubChem BioAssay AID504332 (National Center for Advancing Translational Sciences (NCATS), 2011).

Structures are written as SMILES. The campaign covered roughly 350,000 compounds. About 31,000 (8.9%) were called active. Not shown: some 15% with an inconclusive outcome. Calls come from the whole dose curve; as a rule, active = well fitted inhibition curve with a large enough effect; inconclusive = small, poorly fitted or top-dose-only effect; inactive = no such curve, though single readings can be large or run the other way. Only a selection was taken, and actives are over-represented in it overall.
% is set by controls: 0 for no effect and ±100 for the full control effect; potency is the fitted concentration of half-maximal effect.

In this assay the target is Histone-lysine N-methyltransferase EHMT2 (Homo sapiens) (UniProt Q96KQ7). The assay can be described thus: qHTS Assay for Inhibitors of Histone Lysine Methyltransferase G9a. Note: nearly all actives have a fitted effect of over 75% in size. The note with it: G9a H3K9 monomethylation, AlphaScreen, 2 h; series mostly up to 59 µM; activity, negative = inhibition: at the top concentration. Summed up: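 Chemiluminescent proximity detection of H3K9 monomethylation, read after 10 min bead incubation in the dark. Reaction: 20 nM G9a, 500 nM biotin-H3K9 peptide, 20 uM SAM cofactor, 2 h, room temperature, following 15 min enzyme-compound preincubation.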
Sequence of Histone-lysine N-methyltransferase EHMT2 (Homo sapiens) (Q96KQ7 913-1193 limits assumed): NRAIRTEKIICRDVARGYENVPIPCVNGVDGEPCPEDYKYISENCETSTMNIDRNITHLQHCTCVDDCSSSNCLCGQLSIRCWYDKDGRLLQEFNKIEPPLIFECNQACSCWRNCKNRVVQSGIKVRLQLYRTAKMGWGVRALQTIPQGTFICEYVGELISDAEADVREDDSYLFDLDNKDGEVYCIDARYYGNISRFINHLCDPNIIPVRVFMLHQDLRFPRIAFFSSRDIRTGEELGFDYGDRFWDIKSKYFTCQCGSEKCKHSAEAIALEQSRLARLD
Background: qHTS replaces the single test concentration by a dilution series.
Take `CCOc1ccc(OCC)c(Nc2nc3ccccc3n3nnnc23)c1`: the “activity, negative = inhibition” value is -4.9% (inactive).

With `CCOC(=O)N1CCN(C(c2cccnc2)c2ccc3cccnc3c2O)CC1` (stereo unspecified), the Potency is 0.316 µM (active).

Regarding `Cc1c(C(=O)NNC(=O)c2ccncc2)oc2ccccc12`, the “activity, negative = inhibition” value is 1.49% [at 12.7 µM] (inactive).

Consider `C/C(=N\NS(=O)(=O)c1cccc([N+](=O)[O-])c1)c1cc2ccccc2o1`, for which the Potency was 12.6 µM (active).

On to `CCCNC(=O)CCC(=O)N1Cc2ccccc2Oc2ncccc21`, for which the “activity, negative = inhibition” value was -5.24% (inactive).

For the compound `Cc1ccn2c(=O)c(NC(=O)c3cccc4ccccc34)c(C)nc2c1`, the “activity, negative = inhibition” value was 2.02% [at 102 µM] (inactive).

Consider `CC(C)Sc1ncnc2c1cnn2-c1ccccc1`, for which the “activity, negative = inhibition” value is 326% [at 102 µM] (inactive).

With `CCCN1CCN(CCCNC(=O)c2cnn(-c3ccc(C)cc3)c2-n2cccc2)CC1`, the “activity, negative = inhibition” value is -11.1% (inactive).

Take `Cc1ccc(-n2cc(CN(C)Cc3nccn3C)c(-c3cccc(C)c3)n2)cc1`: the Potency was 39.8 µM (active).

As for `CCOc1ncccc1C(=O)OCC(=O)Nc1cccc(S(=O)(=O)N2CCCCCC2)c1`, the “activity, negative = inhibition” value is -1.01% [at 2.33 µM] (inactive).

As for `COc1cc(C#Cc2ccc3cc(CCCO)oc(=O)c3c2)cc(OC)c1`, the “activity, negative = inhibition” value is -2.15% [at 0.501 µM] (inactive).

Turning to `NS(=O)(=O)c1ccc2nc(NC(=O)COc3ccccc3)sc2c1`, the “activity, negative = inhibition” value was 3% (inactive).

As to `CCOC(=O)c1cc(C(=O)Nc2ccc(S(=O)(=O)Nc3ccc(OC)cc3)cc2)nn1C`, the activity, negative = inhibition is 2.94% [at 102 µM] (inactive).

As to `O=C(CSc1nnc(-c2ccncc2)n1C1CCCCC1)Nc1ccccc1`, the activity, negative = inhibition was -7.6% [at 102 µM] (inactive).

For `O=C(CNC(=O)C1COc2ccccc2O1)N/N=C/c1cc(Br)c(O)c(Br)c1` (stereo unspecified), the Potency is 89.1 µM (active).

With `Cc1sc2ncnc(SCC(=O)Nc3ccc(CN4CCCC4)cc3)c2c1C`, the activity, negative = inhibition is 10.2% [at 12.7 µM] (inactive).

For the compound `COc1ccc(C2c3c(oc4ccccc4c3=O)C(=O)N2Cc2ccc3c(c2)OCO3)cc1` (stereo unspecified), the “activity, negative = inhibition” value was -28.3% (inactive).

As to `O=C(c1cn(-c2ccccc2)nc1-c1cccnc1)N1CCN(S(=O)(=O)c2ccccc2F)CC1`, the “activity, negative = inhibition” value was -2.44% [at 12.7 µM] (inactive).

For the compound `CC1=C(C(=O)OCC(C)C)C(c2ccc(OCc3ccccc3)cc2)N2C(=O)CCSC2=N1` (stereo unspecified), the “activity, negative = inhibition” value is -28.6% (inactive).

For `CCn1c(CNS(=O)(=O)c2ccc(Cl)cc2)n[nH]c1=S`, the Potency was 28.2 µM (active).

Take `COc1ccc(C(=O)Nc2ccc(F)cc2F)cc1`: the “activity, negative = inhibition” value was 29.4% [at 12.7 µM] (inactive).

Take `COc1ccc(C(=O)ON=C2c3ccccc3-c3ccccc32)cc1OC`: the “activity, negative = inhibition” value was 12.7% (inactive).

As for `CCc1ccc(NC(=O)c2cc(S(=O)(=O)N3CCCC(C)C3)cn2C)cc1` (stereo unspecified), the “activity, negative = inhibition” value is -3.12% (inactive).

`O=C(O)Cc1sc(-c2ccccc2)nc1-c1cccs1`: the “activity, negative = inhibition” value is -42.8% [at 102 µM] (inactive).

For the compound `O=S(=O)(Nc1cc(Cl)ccc1N1CCOCC1)c1ccccc1Cl`, the activity, negative = inhibition is 13.1% [at 2.33 µM] (inactive).

`COc1ccc(-c2c(C)c3ccc(O)c(CN4CCCC4)c3oc2=O)cc1OC`: the “activity, negative = inhibition” value is 13.2% (inactive).

In the case of `Nc1nc(SCCOc2ccccc2)n[nH]1`, the “activity, negative = inhibition” value was 1.72% [at 12.7 µM] (inactive).

For `O=c1c2cccnc2n(Cc2cccc(F)c2)c(=O)n1Cc1ccccc1Cl`, the “activity, negative = inhibition” value is 43.8% (inactive).

Take `CCOc1ccc(-c2cc3nc(C4CCN(C(=O)OC(C)(C)C)CC4)c(C(=O)Nc4cccc(CC)c4)cn3n2)cc1`: the “activity, negative = inhibition” value was -6.19% (inactive).

`O=C(NCC(c1cccs1)N1CCOCC1)c1cc(Cl)ccc1[N+](=O)[O-]` (stereo unspecified): the “activity, negative = inhibition” value is 3.96% [at 0.501 µM] (inactive).

As for `Cc1nc2ccccc2c(=O)n1NC(=O)c1ccc(Cl)c([N+](=O)[O-])c1`, the “activity, negative = inhibition” value is -4.51% [at 2.33 µM] (inactive).

Consider `C=CCn1c(SCC(=O)NC23CC4CC(CC(C4)C2)C3)nc(O)cc1=O`, for which the “activity, negative = inhibition” value was 18.6% (inactive).

Turning to `Cc1ccc(S(=O)(=O)N(C)C)cc1NC(=O)COC(=O)c1c(C)noc1C`, the “activity, negative = inhibition” value is -6.63% (inactive).

For `O=C(CCNC(=O)c1ccc(Br)cc1)NCC(c1ccco1)N1CCCCC1` (stereo unspecified), the activity, negative = inhibition was 19.9% [at 12.7 µM] (inactive).

As for `CCC(c1nnnn1Cc1ccco1)N(Cc1cc2cc(OC)ccc2[nH]c1=O)C1CCCCC1` (stereo unspecified), the Potency is 3.16 µM (active).

`Cc1ccc(NC(=O)CCN2C(=O)c3ccccc3C2=O)cc1C`: the “activity, negative = inhibition” value is 4.98% [at 102 µM] (inactive).

Take `CCOC(=O)CSc1nnc(NC(=O)C2CC(=O)N(c3ccc(F)cc3)C2)s1` (stereo unspecified): the Potency is 63.1 µM (active).

For `CCOc1ccccc1Nc1ccc2nonc2c1[N+](=O)[O-]`, the “activity, negative = inhibition” value was -2.07% [at 102 µM] (inactive).

In the case of `CC(=O)Nc1ccc(OCC(=O)NCc2ccc(C)cc2)cc1`, the “activity, negative = inhibition” value was -2.76% [at 102 µM] (inactive).

As to `COc1ccc(Cl)cc1S(=O)(=O)N1CCC(c2ccncc2)CC1`, the “activity, negative = inhibition” value is 6.73% (inactive).

As to `Cc1cc(C)cc(NC(=O)C(OC(=O)c2ccc(O)cc2)c2ccccc2)c1` (stereo unspecified), the “activity, negative = inhibition” value is -7.57% [at 12.7 µM] (inactive).

Regarding `CC1CCN(c2oc(-c3ccccc3F)nc2C#N)CC1`, the Potency was 7.94 µM (active).

For the compound `COC(=O)c1ccccc1NC(=O)Cn1c(=O)n(-c2cccc(C(F)(F)F)c2)c(=O)c2c(C)c(C)sc21`, the “activity, negative = inhibition” value was -5.38% (inactive).

With `O=C(NCc1ccco1)c1ccc([N+](=O)[O-])cc1Cl`, the “activity, negative = inhibition” value was 17.2% [at 102 µM] (inactive).

Regarding `O=[N+]([O-])/C(N=Nc1ccccc1)=N\Nc1ccccc1`, the Potency was 31.6 µM (active).

As to `COc1ccc(-c2noc(-c3ccc(N4CCN(c5ccccc5)CC4)c([N+](=O)[O-])c3)n2)cc1OC`, the “activity, negative = inhibition” value was -34.5% (inactive).
